Assay outcomes as filed in PubChem.
mHTT-CaM PPI inh: mHTT-calmodulin interaction abrogation. P42858. AlphaScreen His-mHTT/GST-CaM binding, luminescence. inhibition, % at 15 µM. 3.6% of 190,000 active. AID 1671202;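 also: 0% = both proteins with DMSO and 100% = one protein alone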
Pf apPOL block: Pf-apPOL DNA polymerase inhibition. Recombinant Pf-apPOL, molecular beacon fluorescence, 1.5 h. inhibition, % at 10 µM. 0.25% of 210,000 active
* = called active by the depositor; . = no result given. Shown is part of a subset that was picked to be rich in hits. Rule as the data show it: active = inhibition above about 50%; inactive = the rest.

SMILES	mHTT-CaM PPI inh	Pf apPOL block
Oc1ccc2c(c1)CC[C@H](c1ccccc1)[C@@H]2c1ccc(OCCN2CCCC2)cc1	.	10
O=C1C(Nc2ccccc2)=CC(c2ccccc2[N+](=O)[O-])N1c1ccccc1 (centres undefined)	66*	1
COc1cccc(C(=O)C=C2NC(=O)CS2)c1	.	-7
CC(CNC(=O)c1cccc([N+](=O)[O-])c1)CN(C)C (centres undefined)	0	40
CCOc1ccc(C=C2Oc3c(ccc(O)c3CN3CCCC3)C2=O)cc1	18	-16
COc1cc(N=Cc2nc(-c3ccccc3F)oc2O)c(C(=O)O)cc1OC	0	2
CCN1c2cc(C)ccc2-n2cccc2C12CCN(C(=O)NCc1ccc(F)cc1)CC2	93*	2
CC(C)CN1CCN(C(=O)c2cc3cn(C(C)C)cc3s2)CC1	15	-8
CC(=O)C1=C(C)NC(SCC(=O)c2ccc(F)cc2)=C(C#N)C1c1cccc([N+](=O)[O-])c1 (centres undefined)	38	0
Cc1nc2c(C(=O)O)cnn2c(C)c1Cc1ccccc1	4	-20
Cc1csc2ncc(C(=O)Nc3cc(C(F)(F)F)ccc3Cl)c(=O)n12	1	-6
O=C(CCCN1CCN2CCCCC2C1)c1ccc(F)cc1 (centres undefined)	-8	-2
CN(CC(=O)N1CCOCC1)S(=O)(=O)c1ccc2[nH]c3c(c2c1)CCCC3	12	-6
CN1CCN(C(=O)CN(C)S(=O)(=O)c2ccc(Cl)cc2)CC1	-4	8
O=C1Nc2ccc(Cl)cc2/C1=C/c1ccccc1F	19	7
COc1ccc(/C=C2\CCCC3=C2OC(N)=C(C#N)C3c2ccc(OC)c(OC)c2)cc1OC (centres undefined)	38	-2
Cc1cccc(NS(=O)(=O)c2cn(C)c3ncccc23)c1	59*	88*
Cc1ccc(-c2nc(C(=O)NC(C)C)c3n2CCCCC3)cc1	20	-2
Cc1nc(-c2cccnc2)nc2c1CCC(=O)N2CCN(C)C	1	-6
Cc1nn(C)c2c(N3CCCC(C(=O)NCc4ccc(F)cc4F)C3)nccc12 (centres undefined)	-4	-5
COc1ccc(/C=C/C(=O)Nc2cccc(Cl)c2Cl)cc1	-8	1
O=C1C(=CC=Cc2ccccc2)Oc2c1ccc(O)c2CN1CCOCC1	62*	-13
O=C1NN(c2cccc(Br)c2)C(=O)/C1=C/c1ccc(O)cc1	26	1
CC(=O)c1cc2c(s1)SCC(=O)N2	.	-10
Cc1ccc(O)c(-c2cc(-c3cccs3)[nH]n2)c1	56*	3
SMILES	mHTT-CaM PPI inh	Pf apPOL block
OCCCc1nc2n(n1)C(c1cccc(Cl)c1)C=C(c1ccc(F)cc1)N2 (centres undefined)	41	-6
Cc1ccc(S(=O)(=O)N2CCN(C(=O)c3ccccc3)C2c2ccc(N(C)C)cc2)cc1 (centres undefined)	56*	-17
O=c1c2c3c(sc2nc2ccc(NCc4ccco4)nn12)CCCC3	79*	-3
CC(C)(C)c1ccc(C(=O)N2CCC(=O)N([C@H](COCc3ccccc3)Cc3ccccc3)CC2)cc1	7	-6
Cc1ccn2cc(-c3cccc(Br)c3)nc2c1	4	-4
COc1cc(OC)cc(C2=NC3(CCCC3)N(C(=O)c3cc(OC)c(OC)c(OC)c3)C2=S)c1	52*	-5
C=CCNC(=O)c1cccc(I)c1	1	-5
CC(=O)Nc1ccc(S[C@@H](CCN2CC[C@H](C(C)(C)C)CCC2=O)c2ccccc2)cc1	61*	-1
CN(C)c1ccc2nc3ccc(=O)cc-3sc2c1	59*	.
COc1ccc(-n2nc3c(c2NC(=O)/C=C/c2cc(OC)c(OC)c(OC)c2)CSC3)cc1	34	-7
Cn1nc(COCc2ccc(Cl)cc2)c2c1CCN(C(=O)Nc1ccccc1)C2	44	-1
O=C(CN1C(=O)NC2(CCCCC2)C1=O)NC1CCCCC1	-6	-2
Cc1ccc(C2CC(c3cc(Cl)ccc3O)=NC3(CCN(C)CC3)N2)cc1 (centres undefined)	100*	6
Cc1cc(C)nc(NC(=O)COc2ccc(Cl)cc2Cl)c1	-2	0
COc1cccc(C2=NN(C(=O)CN3CCOCC3)C(c3ccccc3F)C2)c1 (centres undefined)	29	0
O=C(c1ccc(OC(F)(F)F)cc1)N1CCc2nc[nH]c2C1	-1	-1
COc1ccc(-c2nnc3ccc(OCCNC(=O)c4cc(C)on4)nn23)cc1	-2	0
CCN(CC)CCC(c1ccc(OC)cc1)c1c(OC)cc(OC)c2c(C)cc(=O)oc12 (centres undefined)	14	-7
O=C(Nc1ccc(NC(=O)c2ccccc2[N+](=O)[O-])cc1)c1cccs1	4	-6
CCOc1cc(C2Oc3nc(SC)nnc3-c3ccccc3N2C(C)=O)ccc1OC (centres undefined)	4	-63
CN(C)c1ccc(Nc2nc(-c3ccccn3)cs2)cc1	100*	-17
CCCCOc1ccccc1/C=C1\C(=O)Nc2ccc(Br)cc21	62*	3
c1ccc(CNc2nc(-c3ccncc3)nc3c2CCC3)nc1	6	-14
CC(C)(C)n1nc2c(c1NC(=O)c1cccc([N+](=O)[O-])c1)CSC2	67*	6
O=C(NCc1ccccn1)C1CC(=O)N(CCc2c[nH]c3ccc(Cl)cc23)C1 (centres undefined)	92*	-3
SMILES	mHTT-CaM PPI inh	Pf apPOL block
O=C(CSc1nnc2c(n1)[nH]c1ccccc12)Nc1ccc(F)cc1	3	7
O=C(CC(=O)c1ccccc1O)c1ccc(F)cc1	38	-4
COc1ccc(C(=O)CC2(O)C(=O)N(Cc3ccc(Cl)cc3)c3ccccc32)cc1[N+](=O)[O-] (centres undefined)	100*	-8
CCOc1cccc(C2Oc3ccccc3C3CC(c4cccs4)=NN32)c1O (centres undefined)	50*	-4
Cc1ccc(S(=O)(=O)NCCC2CCN(C(=O)c3ccccc3)CC2)cc1	46	3
CCOc1ccc(-c2nnc(Nc3ccc(OC)c(C(=O)NC)c3)c3ccccc23)cc1	69*	8
COc1ccc(C2=NN(C(=O)CN3CCCCC3)C(c3ccc(C)cc3C)C2)cc1 (centres undefined)	100*	-7
O=[N+]([O-])c1ccc(-c2csc(N3CCCC3)n2)cc1	-2	-2
O=C(CSc1cccc2cccnc12)Nc1ccccc1	0	-1
O=C(Nc1ccccc1C(=O)O)c1ccc(C2SCC(=O)N2Cc2ccccc2)cc1 (centres undefined)	6	-6
O=C(NCCc1c[nH]c2ccccc12)c1csc(NS(=O)(=O)c2cccs2)n1	-10	-13
COC(=O)C1CN(CCc2ccccc2)CCS(=O)(=O)N1Cc1ccc(OC)cc1 (centres undefined)	7	-2
